PubChem BioAssay (NCI)
Values joined by “and” are separate entries in the source; they are usually repeats but may differ in a detail not shown here. Identical values can stand only once. About 79,000 compounds went through this panel and 15% of them were active in at least one assay; those are over-represented in the sample as a whole. No stated cut-off is given here; in the data, active means growth inhibition above about 70%; inactive means the rest.

Key:
[1] = NCI Yeast Anticancer Drug Screen. Data for the rad50 strain (AID 155);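 further: 0% = growth of vehicle-only cultures of the same strain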; details: S. cerevisiae rad50 strain growth inhibition, stronger effect = higher value; at 50.0 µM unless noted
Method in brief: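 A DNA repair-deficient yeast mutant serves as the test organism; compound-induced growth inhibition is calculated against vehicle-treated cells.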

[2] = NCI Yeast Anticancer Drug Screen. Data for the mec2-1 strain (AID 157); details: S. cerevisiae mec2-1 strain, stronger effect = higher value; at 50.0 µM unless noted
Method in brief: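 Readout is yeast growth inhibition, normalised to vehicle-treated controls, in the mec2-1 strain exposed to compound.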

[3] = NCI Yeast Anticancer Drug Screen. Data for the sgs1 mgt1 strain (AID 161);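 further: 0% = growth of cultures given vehicle only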; details: S. cerevisiae sgs1 mgt1 strain, stronger effect = higher value; at 50.0 µM unless noted
Method in brief: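 Compounds are added to genetically altered yeast, and growth is compared with cultures given vehicle alone to give percent inhibition.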

[4] = NCI Yeast Anticancer Drug Screen. Data for the cln2 rad14 strain (AID 165);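 further: 0% = growth equal to vehicle treated cultures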; details: S. cerevisiae cln2 rad14 strain, stronger effect = higher value; at 50.0 µM unless noted
Method in brief: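 Relative to vehicle controls, growth inhibition of compound-treated cln2 rad14 yeast was recorded.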

[5] = NCI Yeast Anticancer Drug Screen. Data for the bub3 strain (AID 167); details: S. cerevisiae bub3 mutant strain, stronger effect = higher value; at 50.0 µM unless noted
Method in brief: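 Inhibition values come from growth of compound-treated mutant yeast normalised to vehicle-treated controls.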

[6] = NCI Yeast Anticancer Drug Screen. Data for the mlh1 rad18 strain (AID 175); details: S. cerevisiae mlh1 rad18 strain growth inhibition, stronger effect = higher value; at 50.0 µM unless noted
Method in brief: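 Test agents were incubated with a yeast strain of defined genotype (DNA damage repair defect). Inhibition of growth was derived by comparison with vehicle-exposed cultures.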

Measured: growth inhibition

CC1CCC2(OC1)OC1CC3C4CC=C5CC(O)CCC5(C)C4CCC3(C)C1C2C (stereo unspecified)
inactive: [1] 21.8% and 13.3% | [2] 16.9% and -23.6% | [3] -1.5% and 3.2% | [4] -3.95% and 4% | [5] 1.35% and 14.8% | [6] 32.9% and 15.3%

COC(=O)c1c(C)ccc(C)c1Nc1cc(C)ccc1C
inactive: [1] -2.65% | [2] -18% | [3] -1.2% | [4] 9.55% | [5] 5.65% | [6] -15.7%

O=C(O)CCc1cnc[nH]1
inactive: [1] -0.7% | [2] -1.8% | [3] 1.2% | [4] 22.5% | [5] 14.6% | [6] 2.3%

COc1cccc(C)c1C(=O)O
inactive: [1] -4.05% | [2] 1.7% | [3] 5.7% | [4] -20.1% | [5] -32% | [6] -5.4%

CCOC(=O)c1cccc(N)c1C(=O)OCCN(CC)CC
inactive: [1] 1.65% | [2] 0.15% | [3] -3.75% | [4] -25.2% | [5] 19.4% | [6] 3.55%

O=C1/C(=C/c2ccccc2)CCC2CCCCC12 (stereo unspecified)
inactive: [1] 22.1% | [2] -0.95% | [3] -0.8% | [4] -24.9% | [5] -20.1% | [6] 14.4%

CCN(CC)CCNc1c(OC)c(OC)cc2nccnc12
inactive: [1] 9.85% | [2] 9.7% | [3] 30.9% | [4] 2.85% | [5] 0.2% | [6] -1.75%

O=C1CSC2=NCCN12
inactive: [1] 14.8% and 22.8% | [2] -3.6% and -15.3% | [3] -5.25% and 6.8% | [4] 1.5% and 3.2% | [5] 1.55% and -11.9% | [6] 21.3% and 18.8%

Cn1c(NN)nc2ccccc2c1=O
inactive: [1] -33.7% | [2] -3.25% | [3] -26.9% | [4] 5.55% | [5] -16.9% | [6] -27.8%

O=C1CSC(c2cc([N+](=O)[O-])ccc2Cl)N1c1nncs1 (stereo unspecified)
inactive: [1] 22.1% | [2] 15.6% | [3] 37.2% | [4] 19.1% | [5] 21.7% | [6] 28.4%

O=C(NCc1ccco1)Nc1ccccc1C(F)(F)F
inactive: [1] 2.3% | [2] 0.2% | [3] 18.5% | [4] 19.6% | [5] 20.4% | [6] 17.1%

O=C1C(=O)c2ccccc2C(O)=C1C1CCCCC1
inactive: [1] 44.4% | [2] 2.15% | [3] 24.3% | [4] 5.55% | [5] 18.1% | [6] 26.9%

CCCCN(Cc1ccccc1)C(=S)Nc1ccccc1
inactive: [1] 17.4% | [2] 47.8% | [3] 64.4% | [4] 1.85% | [5] 63.5% | [6] 67.3%

COCc1cccc2ccnc(COC)c12
inactive: [1] -8.2% | [2] 2.45% | [3] 5.95% | [4] 9.4% | [5] -8.35% | [6] 5.25%

CCOC(=O)C(F)C(=O)OCC
inactive: [1] 14.8% | [2] -2.95% | [3] -1% | [4] 12.1% | [5] -4.55% | [6] -5.4%

O=C(CCl)Oc1ccc(C(=O)O)cc1
inactive: [1] -1.1% | [2] -3.55% | [3] -1.8% | [4] -3.65% | [5] 0.85% | [6] -6.7%

Nc1ccc(S(=O)[O-])cc1.Nc1ccc(S(=O)[O-])cc1.[Zn+2]
inactive: [1] -19.2% | [2] -19.9% | [3] -6.15% | [4] -26.5% | [5] 1% | [6] -15.6%

O=C1c2ccccc2C(=O)N1/N=[N+](\[O-])c1ccccc1
inactive: [1] 3.55% | [2] 0.3% | [3] 17.2% | [4] 7.3% | [5] 25.3% | [6] 40.8%

CCC(CC)/C(=N/Nc1ccc([N+](=O)[O-])cc1[N+](=O)[O-])C1=CCCCC1
inactive: [1] -8.3% | [2] -12.1% | [3] -5.1% | [4] -24.1% | [5] -7.3% | [6] -15.7%

OCC#CC#CCO
inactive: [1] -3.7% | [2] -7.45% | [3] 8.75% | [4] -1.05% | [5] -15.8% | [6] -1.45%

c1cc2c(cc1CSCc1c(CSCc3ccc4c(c3)OCO4)c(CSCc3ccc4c(c3)OCO4)c(CSCc3ccc4c(c3)OCO4)c(CSCc3ccc4c(c3)OCO4)c1CSCc1ccc3c(c1)OCO3)OCO2
inactive: [1] -0.95% | [2] -8.65% | [3] -1.4% | [4] -39% | [5] 2.55% | [6] 9.3%

O=c1ccc2ccc3[nH]onc3c2c1
inactive: [1] 10.2% | [2] -12.6% | [3] -5.85% | [4] -48.8% | [5] -26.4% | [6] -2.2%

COc1cc([N+](=O)[O-])c(S(=O)(=O)O)cc1NS(=O)(=O)c1ccc(C)cc1
inactive: [1] 7.8% | [2] 16.6% | [3] 22% | [4] 3.95% | [5] 1.4% | [6] 10.2%

O=c1[nH]c(/C=C/c2ccccc2)c([N+](=O)[O-])c(=O)[nH]1
inactive: [1] -7% | [2] 2.9% | [3] -12.7% | [4] -19.6% | [5] 26.6% | [6] 16.8%

CC(=O)CCn1[nH]c(=O)c2ccccc2c1=O
inactive: [1] -2.05% | [2] 7.35% | [3] 1.6% | [4] 7.9% | [5] -3.15% | [6] 10.9%

CCOC(=O)/C(C#N)=C/c1ccc(C)cc1
inactive: [1] 10.4% | [2] 15.8% | [3] 11.2% | [4] 6.15% | [5] 22.3% | [6] 22.9%

CCC(=O)C(C)=O
inactive: [1] 16.9% | [2] 3.9% | [3] 13.1% | [4] -4% | [5] 0.15% | [6] 11.7%

CCCCCCCOC(=O)CO
inactive: [1] 22.4% | [2] 6.65% | [3] 16.2% | [4] 16.9% | [5] 1.95% | [6] 19.4%

CCOC(=O)C(=CNC(=S)Nc1c(CC)cccc1CC)C(=O)OCC
inactive: [1] -26.2% | [2] -38.4% | [3] -2.9% | [4] 4.65% | [5] -5.15% | [6] -59.9%

Cc1ccc(OCC2OC(n3cnc4c(Cl)ncnc43)CC2Oc2ccc(C)cc2)cc1 (stereo unspecified)
inactive: [1] -1.2% and 20.8% | [2] -10.2% and 3.5% | [3] 0.05% and 45% | [4] -6.6% and 15.3% | [5] -5.6% and 34% | [6] -32.6% and -25.1%

CCN(CC)C/C(C)=C(/c1ccccc1)c1ccccc1S(N)(=O)=O
inactive: [1] 5.8% | [2] 4.15% | [3] -1.5% | [4] -30.6% | [5] 1.15% | [6] 9.65%

CCOc1ccc([N+](=O)[O-])cc1[N+](=O)[O-]
inactive: [1] 43.3% | [2] 2.1% | [3] -11.3% | [4] -55.5% | [5] -25.6% | [6] -2.6%

O=C1c2ccccc2C(=O)N1CCCCCCCCCCN1C(=O)c2ccccc2C1=O
inactive: [1] 33% | [2] -10.3% | [3] 17.3% | [4] 2.75% | [5] -3.75% | [6] -7.15%

CNNC(=O)C(O)C(C)(C)CO (stereo unspecified)
inactive: [1] -4.45% | [2] 8.5% | [3] -4.3% | [4] 20.1% | [5] 6.5% | [6] 9.8%

O=C1CC(c2ccccc2)N1c1ccccc1 (stereo unspecified)
inactive: [1] -17.9% | [2] -34% | [3] -11.3% | [4] -20.6% | [5] -10.9% | [6] -22.8%

Cc1ccccc1C(=O)NCC(=O)O
inactive: [1] 10.8% | [2] -28.1% | [3] 8.2% | [4] 3.65% | [5] -4.1% | [6] 12.3%
